HT1080-NT tox – kills 2HG-producing HT-1080-NT fibrosarcoma cells; Potency, µM (highest dose often 46.1 µM), without a hit: at the top dose activity, negative = less viability, usual class: cytotoxic; actives 1.6% (n = 360,000); HT-1080-NT fibrosarcoma viability, CellTiter-Glo ATP luminescence, 48 h;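 note: NT is the 2HG producing partner of a matched IDH1 knockdown line; potency is the fitted concentration of half-maximal effect; 0% = DMSO-treated cells and -100% = media-only wells without cells; nearly all actives have a fitted effect of over 55% in size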
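Luminescent CellTiter-Glo readout after 48 hours of compound exposure at 37 degrees C defined viability of HT-1080-NT cells. Activity was normalized to DMSO wells and cell-free media wells; concentration-response curves were fitted and assigned curve classes.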
DT40 TDP1 no CPT – qHTS for Inhibitors of human tyrosyl-DNA phosphodiesterase 1 (TDP1): qHTS in cells in absence of CPT; DT40 Tdp1-/- hTDP1 cells, no CPT, ATP luminescence, 48 h; Potency, µM (doses to about 46.2 µM), inactives show top-dose activity change, negative = growth inhibition, most hits filed as inhibitors; actives 15% (n = 420,000); note: potency is the fitted concentration of half-maximal effect; nearly all actives have a fitted effect of over 55% in size
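Compound effects on proliferation are scored in DT40 Tdp1-/-;hTDP1 cells in the absence of CPT. ATP levels (CellTiter-Glo luminescence) are recorded after a ≥48 hr, 37 °C incubation.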
IL-1B inflam inh – inflammasome signaling inhibition, IL-1 beta readout | THP-1 LPS/ATP IL-1B secretion, AlphaLISA, 16 h; active compounds read low | activity change, % at 57.5 µM | actives 4.7% (n = 360,000) | AID 743279; in the data active = activity change below about -50%; inconclusive = mostly about -30% to -49%
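Secreted IL-1B measured by AlphaLISA bead assay after 16 h compound exposure of THP-1 cells; compounds (final up to 57.5 uM) added 1 h before LPS (250 ng/mL) and ATP (1.25 mM) stimulation; lower signal means less secretion.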
HT1080 IDH1KD tx – toxicity to HT-1080 IDH1 knockdown cells (counter line); actives 2% (n = 360,000); HT-1080 IDH1 knockdown viability, ATP luminescence, 48 h; Potency, µM (series often up to 46.1 µM), inactives show at the highest dose activity, negative = toxicity, most hits filed as cytotoxic;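 note: potency is the fitted concentration of half-maximal effect; 0% = DMSO wells and -100% = cell-free medium wells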
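After a 2 h attachment period, IDH1KD HT-1080 cells took pin-transferred compound for 48 h at 37 °C; ATP-based luminescence after 10 min room-temperature reagent incubation reported viability.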
DT40 TDP1 CPT – DT40-hTDP1 cell growth loss with CPT | AID 686979 | actives 12% (n = 420,000) | Potency, µM (titrated, usually from 46.2 µM), for the others: top-dose activity change, negative = growth inhibition, hits mostly inhibitors | chicken DT40 Tdp1-/-;hTDP1 cells + 20 nM CPT, ATP luminescence, 48 h; note: potency is the fitted concentration of half-maximal effect; nearly all actives have a fitted effect of over 55% in size
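Cell growth measured by CellTiter-Glo luminescence after a minimum 48 h, 37 C compound exposure with 20 nM CPT in Tdp1-knockout DT40 cells stably expressing hTDP1, seeded 400/well; qHTS titration format.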
Numbers without * were called inactive; ? = inconclusive; . = not tested or not shown. Most compounds without a hit are left out; they make up all but 19% or so of the library. Unless noted, calls come from the whole dose curve; as a rule, active = well fitted curve in the direction sought with a large enough effect; inconclusive = small, poorly fitted or top-dose-only effect, or another doubt; inactive = no such curve, though single readings can be large; an effect the other way counts as inactive or inconclusive. Unless noted, % is set by controls: 0 for no effect and ±100 for the full control effect.

SMILES | HT1080-NT tox | DT40 TDP1 no CPT | IL-1B inflam inh | HT1080 IDH1KD tx | DT40 TDP1 CPT
Cc1cccc(C(=O)OCC(=O)c2c(C)[nH]c3ccccc23)c1O | -8% | ? | 0 | -6% | ?
COc1ccc(N2CC(C(=O)Nc3ccccc3-c3nc(-c4ccc(C)cc4)no3)CC2=O)cc1 (configuration not stated) | . | -7% | . | . | -3%
CC(C)c1ccc(N(CC(=O)N/N=C/c2ccc(OC3CSC3)cc2)S(=O)(=O)c2ccccc2)cc1 | -3% | ? | -26 | 0% | 23µM*
CN1CCN(C(=O)CCN2C(=O)/C(=C/c3ccc(F)cc3)SC2=S)CC1 | -7% | 18µM* | -102* | -10% | ?
COc1cccc(NC(=O)CSc2nnc(-c3cccc(OC(C)C)c3)n2N)c1 | -2% | ? | -25 | -1% | ?
c1ccc(CCOn2ccnc2)cc1 | 19% | 9% | -2 | 7% | -1%
CCCCOc1cccc(C(=O)N(Cc2ccc(Br)o2)C2CCS(=O)(=O)C2)c1 (configuration not stated) | . | 16µM* | . | . | 18µM*
O=C(NNC(=O)C1COc2ccccc2O1)c1ccccc1O (configuration not stated) | 0% | 16µM* | 5 | 0% | ?
Cc1cc(S(=O)(=O)N2CCOCC2)ccc1OCC(=O)NCc1ccco1 | 0% | ? | -5 | 1% | 4%
CCCc1cnc2c(c1SCC(=O)Nc1c(C)cc(C)cc1C)c(=O)n(C)c(=O)n2C | . | -5% | . | . | 4%
O=C(c1ccccc1)N1CCN(c2ncnc3sc4c(c23)CCC4)CC1 | -5% | 23µM* | 0 | -26% | 21µM*
COc1cc(OC)c2c(-c3cccc(-c4ccc(NC(C)=O)cc4)c3)cc(=O)oc2c1 | 0.52µM* | 5.8µM* | 84 | 0.92µM* | 4.1µM*
Cc1ccc(-c2ccccc2)n1-c1ccc(C(=O)O)cc1 | 1% | -10% | -8 | 0% | -21%
CC(C)OP(=O)(OC(C)C)C(O)c1cccc([N+](=O)[O-])c1 (configuration not stated) | 20% | -15% | 3 | 11% | -13%
CCOc1ccc2[nH]cc(-c3csc(N)n3)c2c1 | -12% | 10µM* | -5 | 6% | ?
Cc1cn2c(=O)cc(COC(=O)c3cccc(NC(=O)c4ccc(C(C)(C)C)cc4)c3)nc2s1 | . | -11% | . | . | 10%
COc1cc(C)nc(N2CCC(C(=O)NCC3CCCO3)CC2)n1 (configuration not stated) | -12% | -8% | -5 | -2% | ?
CC(C)(C)c1cc(CCC(=O)NNC(=S)NC(=O)c2ccccc2)cc(C(C)(C)C)c1O | 15µM* | 3.7µM* | 169 | ? | 4.1µM*
Cc1ccc2cc(C)c3nnc(SCc4ccc(C(=O)O)cc4)n3c2c1C | -3% | -4% | 29 | 1% | -18%
O=C(NCCCc1nc2ccccc2n1Cc1ccccc1Cl)C1CCCCC1 | . | 18µM* | . | . | 23µM*
Cc1ccc(-n2nc3ccc(NC(=O)c4cccc([N+](=O)[O-])c4C)cc3n2)cc1 | ? | ? | 35 | ? | -5%
Cc1onc(-c2ccccc2Cl)c1C(=O)NC1CCCCCC1 | -1% | 16µM* | 11 | -10% | 26µM*
COc1ccc(NC(=O)CN(C)C(=O)c2cc3c(cc2Cl)N2CCCCCC2=NS3(=O)=O)cc1 | -3% | -1% | 6 | 0% | 1%
Cc1ccc(Cl)cc1N1CCN(C(=O)CN2C(=O)CSc3c2c(C)nn3-c2ccccc2)CC1 | . | -21% | . | . | ?
CCc1ccc(S(=O)(=O)Nc2ccc(-c3ccc(N4CCCCCC4)nn3)cc2)cc1 | . | -7% | . | . | -11%
SMILES | HT1080-NT tox | DT40 TDP1 no CPT | IL-1B inflam inh | HT1080 IDH1KD tx | DT40 TDP1 CPT
CCOc1ccc(NS(=O)(=O)c2ccc3[nH]cc(C(=O)N(C)C4CCCCC4)c(=O)c3c2)cc1 | . | -8% | . | . | 4%
C#CCOCCOCCOCCNc1nc(N2CCN(C(=O)CCCCCCCCCCNC(=O)[C@@H](CCC(=O)O)n3cc(CCCCCN)nn3)CC2)nc(N2CCN(C(=O)CCCCCCCCCCNC(=O)[C@H]([C@@H](C)CC)n3cc(CCCCCN)nn3)CC2)n1 | -18% | ? | -95* | -3% | -6%
COc1ccc(Cn2c(C(=O)O)c(CNCc3ccc(SC)cc3)c3ccc(OC)cc32)cc1 | . | 5.8µM* | . | . | 5.2µM*
Fc1cc(F)nc(NCc2ccccc2)n1 | 0% | 14% | 14 | 0% | 13%
CSc1nnc2c(n1)[nH]c1c(C)cccc12 | -5% | ? | 8 | 2% | ?
Cc1ccc(C)c(OCCCCN2CCNCC2)c1C | -23% | 6.5µM* | -13 | -17% | 15µM*
COC(=O)Cn1c(CN2CCN(c3ccccc3F)CC2)nc2c1c(=O)n(C)c(=O)n2C | 2% | 8.2µM* | 36 | 11% | 5.8µM*
O=C(CCC1CCCN(C(=O)c2cc(F)ccc2F)C1)N1CCN(c2ccccn2)CC1 (configuration not stated) | 0% | ? | 0 | -12% | ?
Cc1nc(NC(=O)c2ccc(OCC(C)C)cc2)sc1Cc1ccc2c(c1)OCO2 | -15% | 16µM* | -12 | ? | ?
COC(=O)N(C)C[C@H]1OCc2cnnn2CCCC(=O)N([C@H](C)CO)C[C@H]1C | -10% | -13% | 17 | 5% | 7%
CCCc1ccc2oc(C(=O)N(Cc3nccn3C)C(C)C)c(C)c2c1 | -6% | 2.1µM* | -7 | 1% | 5.2µM*
COc1ccccc1N1CCN(C(=O)c2ccc(CS(=O)c3ccccc3C)o2)CC1 (configuration not stated) | . | 13µM* | . | . | 12µM*
Cc1cc(C)cc(NS(=O)(=O)c2ccc3c(c2)CCCN3C(=O)C2CCC2)c1 | . | 21µM* | . | . | 23µM*
COCCN(C(=O)C1CC(=O)N(Cc2ccc(C)cc2)C1)c1c(N)n(CC(C)C)c(=O)[nH]c1=O (configuration not stated) | -26% | 21% | 72 | ? | ?
COc1cc(C=c2c3ccccc3n3c2cc(-c2ccccc2)[n+]3C)cc(OC)c1OC | -15% | 4.6µM* | -26 | ? | 5.2µM*
